# Inconclusive results are not listed. Where a call stands in place of a potency, no number is given. Activity calls are given as the source filed them. Unless noted, calls follow the shape of the dose curve; as a rule, active = well fitted curve in the direction sought with a large enough effect; inconclusive = small, poorly fitted or top-dose-only effect, or another doubt; inactive = no such curve, though single readings can be large; an effect the other way counts as inactive or inconclusive.
# Biological target: T1, Tyrosine-protein phosphatase non-receptor type substrate 1 (Homo sapiens) + Leukocyte surface antigen CD47 (Homo sapiens) (UniProt P78324+Q08722)
# Experiment: CD47-SIRPalpha protein protein interaction - HTRF assay qHTS validation (AID 1347058; active = well fitted curve in the direction sought with a large enough effect in the signal ratio, not every such curve was filed as active; the % refers to the signal ratio;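 also: recombinant soluble extracellular CD47 with His tag and biotinylated SIRPalpha domains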)
# Details: TR-FRET HTRF CD47-His / biotin-SIRPalpha binding, ratio 665/615; series mostly up to 38.3 µM
# Procedure, shortened: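 TR-FRET read (Ch1/Ch2 ratio) of soluble extracellular CD47 and Avi-biotinylated SIRPalpha domains in PBS pH 7.4 with 0.05% IGEPAL; 7-point compound titration. Sequential 30 min room-temperature steps; non-biotinylated SIRPalpha as control inhibitor.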
# T1 sequence (P78324 whole entry, looked up, the tested form may be a part): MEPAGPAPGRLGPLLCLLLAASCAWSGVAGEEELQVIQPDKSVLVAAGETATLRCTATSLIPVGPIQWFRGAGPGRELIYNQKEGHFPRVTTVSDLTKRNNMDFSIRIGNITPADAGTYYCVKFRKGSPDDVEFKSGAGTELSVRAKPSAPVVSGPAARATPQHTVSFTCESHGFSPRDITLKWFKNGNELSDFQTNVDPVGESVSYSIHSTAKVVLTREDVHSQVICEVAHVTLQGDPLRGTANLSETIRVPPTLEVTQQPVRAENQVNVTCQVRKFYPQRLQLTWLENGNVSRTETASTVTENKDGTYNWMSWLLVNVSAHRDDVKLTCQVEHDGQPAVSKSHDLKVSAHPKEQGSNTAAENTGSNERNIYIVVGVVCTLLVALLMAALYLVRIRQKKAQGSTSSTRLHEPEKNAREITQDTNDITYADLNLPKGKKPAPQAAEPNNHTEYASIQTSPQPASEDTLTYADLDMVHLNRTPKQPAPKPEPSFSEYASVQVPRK
# T1 sequence (Q08722 whole entry, looked up, the tested form may be a part): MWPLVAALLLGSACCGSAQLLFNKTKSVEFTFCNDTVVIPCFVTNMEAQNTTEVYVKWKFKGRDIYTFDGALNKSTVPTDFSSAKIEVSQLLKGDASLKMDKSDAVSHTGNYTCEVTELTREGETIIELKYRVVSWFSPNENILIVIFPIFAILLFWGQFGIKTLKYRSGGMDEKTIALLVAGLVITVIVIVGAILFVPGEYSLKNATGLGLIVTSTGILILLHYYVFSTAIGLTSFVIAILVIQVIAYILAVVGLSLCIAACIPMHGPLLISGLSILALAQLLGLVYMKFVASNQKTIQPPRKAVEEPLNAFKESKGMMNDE
row,Structure (SMILES),outcome
1,CNC[C@H](O)c1cccc(O)c1,inactive
2,CCc1cncnc1N1CCN(Cc2nc3ccc(C(F)(F)F)cc3[nH]2)CC1,inactive
3,OC(CCN1CCCCC1)(c1ccccc1)C1CC2C=CC1C2 (stereo not given),inactive
4,Cc1cn[nH]c1,inactive
5,NC(=O)c1cnccn1,inactive
6,Nc1nc2ccc(OC(F)(F)F)cc2s1,inactive
7,Cc1cc2c(C(C)C)c(O)c(O)c(C=O)c2c(O)c1-c1c(C)cc2c(C(C)C)c(O)c(O)c(C=O)c2c1O,inactive
8,C1COC(NC(C2CC2)C2CC2)=N1,inactive
9,Clc1cccc(Cl)c1NC1=NCCN1,inactive
10,Cc1ccccc1C(OCCN(C)C)c1ccccc1 (stereo not given),inactive

# Biological target: T1, Tyrosine-protein phosphatase non-receptor type substrate 1 (Homo sapiens) + Leukocyte surface antigen CD47 (Homo sapiens)
# Experiment: CD47-SIRPalpha protein protein interaction - Alpha assay qHTS validation (AID 1347059);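 also: bead proximity luminescence from CD47 binding SIRPalpha after compound preincubation with SIRPalpha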
# Details: AlphaScreen CD47-His/biotin-SIRPalpha binding, LOPAC; series mostly up to 38.3 µM
# Procedure, shortened: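 Binding is measured by AlphaScreen proximity: Ni-NTA acceptor beads capture His-CD47, streptavidin donor beads capture biotin-SIRPalpha. Each of three additions (SIRPalpha with compound, CD47, beads) incubates 30 min at room temperature protected from light.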
row,Structure (SMILES),outcome
1,O=C(Nc1nc2ccccc2n1CCN1CCOCC1)c1cccc([N+](=O)[O-])c1,inactive
2,CNC[C@H](O)c1cccc(O)c1,inactive
3,CCc1cncnc1N1CCN(Cc2nc3ccc(C(F)(F)F)cc3[nH]2)CC1,inactive
4,OC(CCN1CCCCC1)(c1ccccc1)C1CC2C=CC1C2 (stereo not given),inactive
5,Cc1cn[nH]c1,inactive
6,NC(=O)c1cnccn1,inactive
7,Nc1nc2ccc(OC(F)(F)F)cc2s1,inactive
8,C1COC(NC(C2CC2)C2CC2)=N1,inactive
9,Clc1cccc(Cl)c1NC1=NCCN1,inactive
10,NC(N)=NC(=O)c1nc(Cl)c(N)nc1N,inactive
11,Cc1ccccc1C(OCCN(C)C)c1ccccc1 (stereo not given),inactive

# Biological target: Parathyroid hormone/parathyroid hormone-related peptide receptor (Homo sapiens) (UniProt Q03431)
# Experiment: qHTS for PTHR1 Agonists: Optimization Screen against the NCGC LOPAC library (AID 1347079);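 also: GloSensor cAMP luminescence in HEK-293 GP2 cells expressing human PTHR1 with IBMX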
# Details: HEK293 GP2 PTHR1 GloSensor cAMP luminescence, 1 h; series mostly up to 57.1 µM
# Procedure, shortened: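 Compounds were tested across a qHTS titration. PTHR1-expressing GP2 cells report cAMP rises via GloSensor luminescence after 1 hr compound exposure at 37C with IBMX present.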
# Chain of Parathyroid hormone/parathyroid hormone-related peptide receptor (Homo sapiens) (Q03431 whole entry, looked up): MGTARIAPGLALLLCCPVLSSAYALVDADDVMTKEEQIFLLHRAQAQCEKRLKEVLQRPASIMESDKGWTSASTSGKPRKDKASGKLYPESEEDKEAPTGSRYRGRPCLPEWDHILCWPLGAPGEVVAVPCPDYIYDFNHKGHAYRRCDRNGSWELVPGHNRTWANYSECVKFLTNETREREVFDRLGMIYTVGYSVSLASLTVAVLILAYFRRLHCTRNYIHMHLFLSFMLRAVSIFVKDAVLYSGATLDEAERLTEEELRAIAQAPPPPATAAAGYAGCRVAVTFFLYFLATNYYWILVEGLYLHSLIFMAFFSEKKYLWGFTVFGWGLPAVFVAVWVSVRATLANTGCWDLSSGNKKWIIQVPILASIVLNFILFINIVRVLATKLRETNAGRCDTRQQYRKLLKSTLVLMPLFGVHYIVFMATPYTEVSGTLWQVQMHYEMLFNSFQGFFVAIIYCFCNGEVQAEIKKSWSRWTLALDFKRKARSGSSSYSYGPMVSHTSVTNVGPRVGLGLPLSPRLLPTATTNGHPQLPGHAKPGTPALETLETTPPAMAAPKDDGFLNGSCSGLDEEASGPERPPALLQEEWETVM
row,Structure (SMILES),outcome
1,O=C(Nc1nc2ccccc2n1CCN1CCOCC1)c1cccc([N+](=O)[O-])c1,inactive
2,CNC[C@H](O)c1cccc(O)c1,inactive
3,OC(CCN1CCCCC1)(c1ccccc1)C1CC2C=CC1C2 (stereo not given),inactive
4,Cc1cn[nH]c1,inactive
5,NC(=O)c1cnccn1,inactive
6,Nc1nc2ccc(OC(F)(F)F)cc2s1,inactive
7,Cc1cc2c(C(C)C)c(O)c(O)c(C=O)c2c(O)c1-c1c(C)cc2c(C(C)C)c(O)c(O)c(C=O)c2c1O,inactive
8,C1COC(NC(C2CC2)C2CC2)=N1,inactive
9,Clc1cccc(Cl)c1NC1=NCCN1,inactive
10,NC(N)=NC(=O)c1nc(Cl)c(N)nc1N,inactive
11,Cc1ccccc1C(OCCN(C)C)c1ccccc1 (stereo not given),inactive

# Test system: not listed separately
# Experiment: qHTS of pediatric cancer cell lines to identify multiple opportunities for drug repurposing: Primary screen for TC32 cells (AID 1347089); also: nearly all actives have a fitted effect of over 60% in size; also: potency is read from the fitted curve at half-maximal effect
# Details: TC32 Ewing sarcoma viability, CellTiter-Glo luminescence, 48 h; series mostly up to 45.8 µM
# Procedure, shortened: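 Measured quantity: luminescence from CellTiter-Glo, reflecting metabolically active TC32 cells following 48 h of compound. Curves came straight from multi-point titrations, with 8 or 11 points in primary and 11 in confirmatory screening.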
row,Structure (SMILES),Potency
1,O=C(Nc1nc2ccccc2n1CCN1CCOCC1)c1cccc([N+](=O)[O-])c1,inactive
2,C[C@@H]1CN(Cc2ccc(F)cc2)[C@@H](C)CN1C(=O)c1cc2c(C(=O)C(=O)N(C)C)cn(C)c2cc1Cl,inactive
3,CN(C)C(=O)c1ccc(S(=O)(=O)c2ccc(NC(=O)[C@@](C)(O)C(F)(F)F)c(Cl)c2)cc1,inactive
4,O=C(c1cc(Cc2n[nH]c(=O)c3ccccc23)ccc1F)N1CCN(C(=O)C2CC2)CC1,16.5 µM (active)
5,CCc1cncnc1N1CCN(Cc2nc3ccc(C(F)(F)F)cc3[nH]2)CC1,inactive
6,OC(CCN1CCCCC1)(c1ccccc1)C1CC2C=CC1C2 (stereo not given),inactive
7,COCC(=O)NCC=Cc1ccc2ncnc(Nc3ccc(Oc4ccc(C)nc4)c(C)c3)c2c1,inactive
8,Cc1cn[nH]c1,inactive
9,Cn1cnc2c(F)c(Nc3ccc(Br)cc3Cl)c(C(=O)NOCCO)cc21,inactive
10,COc1ccc(CCN2CCN(CCCc3ccccc3)CC2)cc1OC,inactive
11,OCCn1cc(-c2cnc3nnn(Cc4ccc5ncccc5c4)c3n2)cn1,inactive
12,NC(=O)c1ccc(-c2nc(-c3ccc4c(c3)OCCO4)c(-c3ccccn3)[nH]2)cc1,inactive
13,CNC(=O)c1ccc(C)c(-n2c(C)cc(OCc3ccc(F)cc3F)c(Br)c2=O)c1,inactive
14,COc1ccc(CC2=NN3C([C@@H](CCc4ccccc4)[C@@H](C)O)=NC(C)C3C(=O)N2)cc1OC (stereo not given in full),inactive
15,COc1ccc(C2=N[C@H](c3ccc(Cl)cc3)[C@H](c3ccc(Cl)cc3)N2C(=O)N2CCNC(=O)C2)c(OC(C)C)c1,inactive
16,Nc1nc2ccc(OC(F)(F)F)cc2s1,inactive
17,CC(C)(N)C(=O)N[C@H](COCc1ccccc1)C(=O)N1CCC2(CC1)CN(S(C)(=O)=O)c1ccccc12,inactive
18,CCOC(=O)N[C@@H]1CC[C@@H]2[C@@H](C1)C[C@H]1C(=O)O[C@H](C)[C@H]1[C@@H]2C=Cc1ccc(-c2cccc(F)c2)cn1,inactive
19,CCCS(=O)(=O)Nc1ccc(F)c(C(=O)c2c[nH]c3ncc(-c4ccc(Cl)cc4)cc23)c1F,inactive
20,OCCC#Cc1nc(-c2ccc(F)cc2)c(-c2ccncc2)n1CCCc1ccccc1,inactive
21,Clc1cccc(Cl)c1NC1=NCCN1,inactive
22,NC(N)=NC(=O)c1nc(Cl)c(N)nc1N,inactive
23,Cc1ccccc1C(OCCN(C)C)c1ccccc1 (stereo not given),inactive
